About 8,800 targets were measured; listed, in parts, are those with a hit and a random draw of the rest. About 0.5% of all pairs of compound and target were hits. Unmarked numbers belong to inactive results.
Assays:
Test in all cases: log2 fold change, soluble protein after heating vs DMSO (PISA); higher = thermal stabilisation; K562 lysate, 10 uM; active = over 0.2 and 3.5 SD of the protein, either way, in both replicates (recomputed)
lapatinib = compound: CS(=O)(=O)CCNCc1ccc(-c2ccc3ncnc(Nc4ccc(OCc5cccc(F)c5)c(Cl)c4)c3c2)o1 [lapatinib]
Procedure, shortened: (§1)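 K562 pellets were dounce-homogenised in PBS pH 7.4 with 1 mM MgCl2, and the crude extract at 1 mg/mL protein was treated with 10 μM compound for 30 min. Aliquots were heated for 3 min across 48°C-58°C, pooled, and brought to 0.5% NP-40 at 4°C; soluble protein was the supernatant after 21,000xg for 90 min. Soluble protein was quantified by TMTpro 16plex LC-MS/MS with channel sums equalised, and reported as log2 fold change in thermal stability against DMSO controls, with values from duplicates.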

pictilisib = compound: CS(=O)(=O)N1CCN(Cc2cc3nc(-c4cccc5[nH]ncc45)nc(N4CCOCC4)c3s2)CC1 [pictilisib]
Procedure, shortened: as §1

crizotinib = compound: C[C@@H](Oc1cc(-c2cnn(C3CCNCC3)c2)cnc1N)c1c(Cl)ccc(F)c1Cl [crizotinib]
Procedure, shortened: as §1

[1] = compound: C[C@H](C1=CC=C(C=C1)C(=O)NC2=C3C=CNC3=NC=C2)N
Procedure, shortened: as §1

duvelisib = compound: C[C@H](Nc1ncnc2nc[nH]c12)c1cc2cccc(Cl)c2c(=O)n1-c1ccccc1 [duvelisib]
Procedure, shortened: as §1

gandotinib = compound: Cc1cc(Nc2cc(CN3CCOCC3)c3nc(C)c(Cc4ccc(Cl)cc4F)n3n2)n[nH]1 [gandotinib]
Procedure, shortened: as §1

tozasertib = compound: Cc1cc(Nc2cc(N3CCN(C)CC3)nc(Sc3ccc(NC(=O)C4CC4)cc3)n2)n[nH]1 [tozasertib]
Procedure, shortened: as §1

doramapimod = compound: Cc1ccc(-n2nc(C(C)(C)C)cc2NC(=O)Nc2ccc(OCCN3CCOCC3)c3ccccc23)cc1 [doramapimod]
Procedure, shortened: as §1

bafetinib = compound: Cc1ccc(NC(=O)c2ccc(CN3CC[C@H](N(C)C)C3)c(C(F)(F)F)c2)cc1Nc1nccc(-c2cncnc2)n1 [bafetinib]
Procedure, shortened: as §1

[2] = compound: Cc1cccc(CC(=O)N2CCc3c2ccc(-c2cn(C)c4ncnc(N)c24)c3F)n1
Procedure, shortened: as §1

nilotinib = compound: Cc1cn(-c2cc(NC(=O)c3ccc(C)c(Nc4nccc(-c5cccnc5)n4)c3)cc(C(F)(F)F)c2)cn1 [nilotinib]
Procedure, shortened: as §1

[3] = compound: Cc1nc(Nc2n[nH]c3c2CN(C(=O)N[C@H](CN(C)C)c2ccccc2)C3(C)C)c2sccc2n1
Procedure, shortened: as §1

dasatinib = compound: Cc1nc(Nc2ncc(C(=O)Nc3c(C)cccc3Cl)s2)cc(N2CCN(CCO)CC2)n1 [dasatinib]
Procedure, shortened: as §1

[4] = compound: Cc1ncc(-c2ccnc(Nc3ccc(S(C)(=O)=O)cc3)n2)n1C(C)C
Procedure, shortened: as §1

[5] = compound: Cn1cc(-c2ccc3c(c2)CCN3C(=O)Cc2cccc(C(F)(F)F)c2)c2c(N)ncnc21
Procedure, shortened: as §1

quisinostat = compound: Cn1cc(CNCC2CCN(c3ncc(C(=O)NO)cn3)CC2)c2ccccc21 [quisinostat]
Procedure, shortened: as §1

tipifarnib = compound: Cn1cncc1[C@@](N)(c1ccc(Cl)cc1)c1ccc2c(c1)c(-c1cccc(Cl)c1)cc(=O)n2C [tipifarnib]
Procedure, shortened: as §1

[6] = compound: NC(=O)Nc1cc(-c2cccc(F)c2)sc1C(=O)N[C@H]1CCCNC1
Procedure, shortened: as §1

[7] = compound: NC(=O)c1cnc(N[C@@H]2CCCC[C@@H]2N)nc1Nc1cccc(-n2nccn2)c1
Procedure, shortened: as §1

[8] = compound: NC1(c2ccc(-c3nc4ccn5c(=O)[nH]nc5c4cc3-c3ccccc3)cc2)CCC1
Procedure, shortened: as §1

Sequence of UniProt O00767 (O00767 whole entry, looked up): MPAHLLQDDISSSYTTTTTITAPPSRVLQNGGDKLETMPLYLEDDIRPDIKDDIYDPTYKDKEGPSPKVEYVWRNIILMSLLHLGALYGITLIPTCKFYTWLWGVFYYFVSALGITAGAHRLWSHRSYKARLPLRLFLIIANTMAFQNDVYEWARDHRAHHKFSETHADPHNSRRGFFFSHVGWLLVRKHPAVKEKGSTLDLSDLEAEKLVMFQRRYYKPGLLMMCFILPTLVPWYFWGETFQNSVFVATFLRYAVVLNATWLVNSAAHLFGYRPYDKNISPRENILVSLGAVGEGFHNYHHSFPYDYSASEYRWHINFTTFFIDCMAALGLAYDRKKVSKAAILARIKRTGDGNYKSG
Sequence of UniProt Q8NC42 (Q8NC42 whole entry, looked up): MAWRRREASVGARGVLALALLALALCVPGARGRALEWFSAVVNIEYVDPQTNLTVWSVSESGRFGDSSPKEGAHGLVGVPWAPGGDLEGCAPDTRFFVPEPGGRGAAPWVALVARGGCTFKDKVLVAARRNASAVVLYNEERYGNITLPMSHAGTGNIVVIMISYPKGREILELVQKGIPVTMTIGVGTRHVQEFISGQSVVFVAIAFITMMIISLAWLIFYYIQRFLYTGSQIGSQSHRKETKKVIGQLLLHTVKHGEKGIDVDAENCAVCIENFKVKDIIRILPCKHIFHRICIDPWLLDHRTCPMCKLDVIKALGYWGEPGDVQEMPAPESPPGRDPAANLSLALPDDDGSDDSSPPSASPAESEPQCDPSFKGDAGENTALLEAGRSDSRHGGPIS
Sequence of UniProt O75150 (O75150 whole entry, looked up): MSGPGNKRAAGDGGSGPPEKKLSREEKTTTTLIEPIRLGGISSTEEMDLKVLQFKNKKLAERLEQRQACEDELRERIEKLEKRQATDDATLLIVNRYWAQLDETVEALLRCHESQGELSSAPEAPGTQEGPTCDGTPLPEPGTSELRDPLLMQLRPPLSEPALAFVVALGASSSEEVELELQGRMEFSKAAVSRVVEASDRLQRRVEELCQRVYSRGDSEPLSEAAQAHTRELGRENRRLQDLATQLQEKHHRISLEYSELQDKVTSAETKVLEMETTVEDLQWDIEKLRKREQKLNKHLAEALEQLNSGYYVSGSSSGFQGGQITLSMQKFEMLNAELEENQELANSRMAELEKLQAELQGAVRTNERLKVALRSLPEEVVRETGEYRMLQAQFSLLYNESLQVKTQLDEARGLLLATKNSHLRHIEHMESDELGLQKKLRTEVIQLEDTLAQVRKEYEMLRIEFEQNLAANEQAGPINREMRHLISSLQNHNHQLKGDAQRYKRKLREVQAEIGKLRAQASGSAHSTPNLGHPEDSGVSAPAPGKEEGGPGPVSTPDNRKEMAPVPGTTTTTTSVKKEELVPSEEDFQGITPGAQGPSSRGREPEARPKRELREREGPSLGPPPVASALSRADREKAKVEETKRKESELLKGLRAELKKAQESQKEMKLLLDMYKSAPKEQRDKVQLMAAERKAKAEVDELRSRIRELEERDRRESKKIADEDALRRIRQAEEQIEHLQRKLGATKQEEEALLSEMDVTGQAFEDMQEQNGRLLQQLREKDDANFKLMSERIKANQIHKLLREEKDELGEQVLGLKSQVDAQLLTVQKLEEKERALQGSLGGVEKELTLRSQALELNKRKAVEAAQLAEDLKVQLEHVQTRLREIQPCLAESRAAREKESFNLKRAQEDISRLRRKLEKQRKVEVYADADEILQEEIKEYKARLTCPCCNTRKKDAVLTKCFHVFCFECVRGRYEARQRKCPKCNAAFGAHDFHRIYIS
Sequence of UniProt P61586 (P61586 whole entry, looked up): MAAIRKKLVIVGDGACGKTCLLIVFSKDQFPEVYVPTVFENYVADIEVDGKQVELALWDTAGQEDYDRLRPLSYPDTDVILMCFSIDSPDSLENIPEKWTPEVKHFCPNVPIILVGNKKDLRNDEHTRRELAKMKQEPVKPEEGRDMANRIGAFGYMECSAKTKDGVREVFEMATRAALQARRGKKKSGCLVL
Sequence of UniProt O43502 (O43502 whole entry, looked up): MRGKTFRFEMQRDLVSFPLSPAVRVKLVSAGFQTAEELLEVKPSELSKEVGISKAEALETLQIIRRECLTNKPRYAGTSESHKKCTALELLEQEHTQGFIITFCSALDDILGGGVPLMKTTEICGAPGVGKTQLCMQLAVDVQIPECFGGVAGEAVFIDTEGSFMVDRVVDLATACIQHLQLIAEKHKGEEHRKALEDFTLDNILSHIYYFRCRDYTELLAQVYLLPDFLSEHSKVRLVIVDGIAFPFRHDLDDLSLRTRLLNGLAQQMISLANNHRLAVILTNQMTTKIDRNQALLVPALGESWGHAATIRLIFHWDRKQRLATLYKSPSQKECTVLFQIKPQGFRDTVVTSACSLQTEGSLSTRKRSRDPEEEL
Sequence of UniProt Q9H0R6 (Q9H0R6 whole entry, looked up): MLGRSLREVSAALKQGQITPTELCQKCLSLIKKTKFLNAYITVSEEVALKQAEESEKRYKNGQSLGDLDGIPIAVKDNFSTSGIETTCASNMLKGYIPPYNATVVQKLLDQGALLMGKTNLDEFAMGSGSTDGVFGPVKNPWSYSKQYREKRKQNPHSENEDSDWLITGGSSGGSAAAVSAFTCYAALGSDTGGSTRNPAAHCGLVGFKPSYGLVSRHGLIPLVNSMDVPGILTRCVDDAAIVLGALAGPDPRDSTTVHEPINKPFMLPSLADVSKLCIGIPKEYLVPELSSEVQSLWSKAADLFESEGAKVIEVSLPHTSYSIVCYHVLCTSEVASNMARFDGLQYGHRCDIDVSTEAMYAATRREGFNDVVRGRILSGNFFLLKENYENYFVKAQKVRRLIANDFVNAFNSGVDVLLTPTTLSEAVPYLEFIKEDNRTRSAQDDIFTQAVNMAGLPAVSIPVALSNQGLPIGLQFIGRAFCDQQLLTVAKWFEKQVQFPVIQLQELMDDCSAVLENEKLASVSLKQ

Target | log2 fold change (lapatinib) | log2 fold change (pictilisib) | log2 fold change (crizotinib) | log2 fold change [1] | log2 fold change (duvelisib) | log2 fold change (gandotinib) | log2 fold change (tozasertib) | log2 fold change (doramapimod) | log2 fold change (bafetinib) | log2 fold change [2] | log2 fold change (nilotinib) | log2 fold change [3] | log2 fold change (dasatinib) | log2 fold change [4] | log2 fold change [5] | log2 fold change (quisinostat) | log2 fold change (tipifarnib) | log2 fold change [6] | log2 fold change [7] | log2 fold change [8]
RPS9 (UniProt P46781) | -0.012 | 0.009 | 0.061 | 0.244 (active) | 0.006 | -0.087 | 0.016 | -0.023 | 0.034 | -0.07 | 0.001 | -0.023 | 0.067 | -0.039 | 0.023 | 0.141 | 0.022 | -0.037 | -0.015 | 0.039
RPS18 (UniProt P62269) | -0.046 | 0.006 | -0.028 | -0.186 | -0.019 | 0.071 | 0.008 | 0.026 | -0.004 | 0.094 | 0.004 | -0.02 | -0.009 | -0.039 | -0.018 | 0 | 0.031 | -0.018 | 0.014 | -0.006
RHOA (UniProt P61586) | 0.009 | 0.314 | 0.035 | 0.345 (active) | -0.023 | -0.058 | -0.092 | -0.036 | 0.08 | -0.138 | -0.08 | 0.104 | 0.017 | -0.008 | -0.013 | 0.167 | -0.021 | -0.004 | 0.008 | -0.062
SCD (UniProt O00767) | 0.059 | 0 | -0.08 | -0.443 (active) | 0.067 | 0.155 | 0.065 | 0.077 | -0.053 | 0.273 | -0.007 | -0.017 | 0.01 | -0.01 | 0.007 | -0.144 | -0.077 | -0.023 | -0.183 | 0.03
RNF149 (UniProt Q8NC42) | 0.073 | -0.025 | -0.006 | -0.039 | -0.025 | -0.026 | – | -0.099 | -0.105 | -0.013 | 0.083 | 0.129 | -0.019 | 0.099 | 0.003 | -0.019 | 0.087 | 0.038 | 0.156 | -0.019
QRSL1 (UniProt Q9H0R6) | 0.038 | 0.044 | 0.031 | 0.105 | 0.044 | -0.04 | 0.044 | 0.003 | -0.227 | -0.022 | -0.022 | 0.031 | -0.018 | 0.069 | 0.07 | -0.054 | -0.002 | 0.034 | -0.02 | -0.031
RAB3IL1 (UniProt E9PK89) | -0.025 | 0.063 | 0.039 | 0.045 | -0.036 | 0.006 | 0.059 | -0.117 | -0.094 | 0.057 | -0.039 | -0.124 | 0.08 | 0.003 | -0.084 | 0.027 | 0.061 | -0.086 | -0.012 | 0.157
RNF40 (UniProt O75150) | -0.019 | -0.005 | -0.01 | -0.011 | -0.001 | -0.048 | -0.002 | 0.002 | 0.01 | 0.03 | -0.022 | 0.009 | -0.012 | 0.003 | 0.031 | -0.029 | 0.003 | 0.031 | 0.009 | -0.012
RAD51C (UniProt O43502) | -0.042 | -0.023 | -0.074 | -0.006 | 0.022 | 0.065 | -0.089 | 0.074 | -0.119 | -0.044 | 0.013 | 0.021 | -0.014 | 0.009 | -0.019 | 0.036 | 0.03 | 0.051 | 0.042 | -0.021

From the supplement of paper PMC10849652
